# TRHR enhancer-1 – TRH receptor (human) allosteric enhancement; P34981; TRHR cells, fluo-8 calcium fluorescence, EC20 TRH enhancement; enhancement, % at 2 µM; 360,000 compounds, 0.66% hits; AID 493056; in the data active = enhancement above about 30%; also: 0% is about no effect
#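 Enhancer read-out: after compound pinning and an initial kinetic agonist-mode read, an EC20 of TRH (10 nM final) was injected and fluo-8 calcium signal (Ex 480/Em 530) followed at 1 s/cycle for 100 cycles in TRHR-expressing cells.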
# GRP78 ERSR act – ER stress response induction in glioma. U87-MG GRP78 promoter luciferase reporter, 16 h. Potency, µM, inactives show at the highest dose activation, actives largely listed as activators. 420,000 compounds, 0.02% hits; also: potency is read from the fitted curve at half-maximal effect; series mostly up to about 76 µM; % of control where 0% means no effect; nearly all actives have a fitted effect of over 35% in size
#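 Stably transfected U87-MG glioma cells carrying a GRP78-based luciferase sensor; 16 h compound incubation. Luminescence end-point read 10 min after Bright-Glo addition at room temperature.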
# TRPML1 blocker – inhibitors of human TRPML1 channel; Q9GZU1; TRPML1-inducible cells, Ca2+ dye fluorescence, FDSS; stronger effect = lower value; inhibition of EC80 agonist-evoked calcium signal; activity change, negative = inhibition, % (no concentration beside the values); 390,000 compounds, 0.02% hits; AID 624415; in the data active = activity change below about -50%; inconclusive = between about -30% and that limit;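 also: stimulus is agonist 54-4 at its EC80 concentration; % is scaled to controls: 0 for no effect and ±100 for the full control effect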
# Target sequence (Q9GZU1 whole entry, looked up): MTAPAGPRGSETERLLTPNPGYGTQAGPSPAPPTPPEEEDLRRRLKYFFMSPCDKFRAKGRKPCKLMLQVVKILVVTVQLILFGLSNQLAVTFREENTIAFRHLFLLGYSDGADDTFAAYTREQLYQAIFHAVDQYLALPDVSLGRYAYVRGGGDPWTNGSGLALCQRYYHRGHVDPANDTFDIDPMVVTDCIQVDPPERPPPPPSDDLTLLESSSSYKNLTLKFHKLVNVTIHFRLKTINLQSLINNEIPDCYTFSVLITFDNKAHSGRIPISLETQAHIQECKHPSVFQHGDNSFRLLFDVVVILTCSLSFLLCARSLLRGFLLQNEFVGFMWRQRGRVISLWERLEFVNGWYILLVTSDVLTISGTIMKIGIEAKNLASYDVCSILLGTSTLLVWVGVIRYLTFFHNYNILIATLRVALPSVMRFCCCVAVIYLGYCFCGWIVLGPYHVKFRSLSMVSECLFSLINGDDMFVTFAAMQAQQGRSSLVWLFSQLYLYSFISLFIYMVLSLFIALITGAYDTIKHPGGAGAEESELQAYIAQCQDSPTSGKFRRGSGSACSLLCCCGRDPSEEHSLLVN
#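 Calcium fluorescence in TRPML1-DL cells induced overnight with Tet: a 110 s read after compound pin addition, then a 110 s antagonist read after challenge with 54-4 at 4 uM final (EC80).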
# TRHR agonist-1 – agonists of human TRH receptor; 360,000 compounds, 0.18% hits; TRHR cells, calcium flux fluo-8, FDSS agonist mode; activation, % at 2 µM; in the data active = activation above about 30%; also: 0% is about no effect
#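 Read-out: compound-evoked intracellular calcium rise in TRHR cells, fluo-8 dye, kinetic FDSS fluorescence at 1 s/cycle following a 10-cycle baseline. Cells cultured overnight before dye loading (30 min–1.5 h, RT).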
# TRPML1 ag – activates the human TRPML1 channel | Q9GZU1 | TRPML1-expressing cells, Ca2+ dye fluorescence, FDSS | activation, % (test concentration not listed) | 410,000 compounds, 0.12% hits; in the data active = activation above about 50%; inconclusive = mostly about 30% to 49%; also: 0% is about no effect
#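 Tetracycline-induced TRPML1-DL cells are seeded and incubated overnight before loading with a no-wash Ca2+ dye and quencher. Agonist activity is taken from the 110 s fluorescence read following compound pin-transfer on an FDSS, before EC80 54-4 challenge.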
# TRHR enhancer-2 – human TRH receptor allosteric enhancement confirmation; shares compounds with TRHR enhancer-1; TRH receptor cell assay, enhancer confirmation qHTS; activity change, negative = inhibition, % at 46.1 µM; 970 tested, under 10 active; AID 493076;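 also: compound effect scored on response to added TRH at EC20 of 10 nM; 0% is about no effect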
# TRHR agonist-2 – human TRH receptor agonism confirmation | shares compounds with TRHR enhancer-1 | TRHR-expressing cells, agonist activation read-out | Potency, µM (top dose mostly 46.1 µM), without a hit: top-dose activation, hits mostly activators | 970 compounds, 8% hits; also: potency is read from the fitted curve at half-maximal effect; 0% is about no effect; nearly all actives have a fitted effect of over 75% in size
# * marks the source's active call; other numbers are inactive results; ? = inconclusive; . = no result shown. Shown are actives, neighbours in structure and some others; about 0.8% of the full set was active somewhere. Unless noted, calls follow the shape of the dose curve; as a rule, active = well fitted curve in the direction sought with a large enough effect; inconclusive = small, poorly fitted or top-dose-only effect, or another doubt; inactive = no such curve, though single readings can be large; an effect the other way counts as inactive or inconclusive.
SMILES,TRHR enhancer-1,GRP78 ERSR act,TRPML1 blocker,TRHR agonist-1,TRPML1 ag,TRHR enhancer-2,TRHR agonist-2
O=C(c1ccc(C(F)(F)F)cc1)C1CCCN(C(=O)CN2CCCC2=O)C1 (configuration not stated),56*,8%,-8,0,0,-3,4%
COc1ccccc1NC(=O)CC1COc2ccccc2O1 (configuration not stated),47*,0%,-1,0,-2,5,1%
COc1cccc(-c2cc(C(=O)Nc3ccc(OC)c(OC)c3)no2)c1,2,-6%,7,27,0,1,2%
COCC(=O)Nc1cc(C(=O)N2CC3CCC2C3)c2c(c1)nc(-c1ccncc1)n2C (configuration not stated),.,-3%,.,.,.,.,.
Cc1cc(C)n(-c2ccc(NC(=O)C3CCN(Cc4cnc(C)s4)CC3)cc2)n1,1,-7%,12,0,0,.,.
Cn1c(N)c(C(=O)COC(=O)CCC2CCCCC2)c(=O)n(C)c1=O,46*,14%,-13,0,-1,1,-1%
Cc1cc(C)c2c(n1)nn1c(NCCCN(C)C)cc(C)nc21,57*,-6%,-1,0,-1,2,0%
N#C/C(=C(/O)c1ccccc1F)c1nc2cc(C(F)(F)F)ccc2s1,41*,4%,-6,1,0,-1,-1%
CCC(C)(C)NC(=O)C(c1cccn1C)N(C(=O)Cn1nnc2ccccc21)c1ccc(F)cc1 (configuration not stated),-17,-9%,-3,29,0,-4,?
CN(C[C@H](Cc1ccccc1)N(CCN(CCc1ccccc1)N=O)N=O)N=O,43*,-1%,0,0,1,-5,3%
O=C(NC1CCCCC1)C(c1ccc2ncccc2c1)N(Cc1ccccc1)C(=O)c1cccs1 (configuration not stated),59*,-2%,39,1,4,-6,1%
CSc1nc(C(=O)NCc2nc(-c3cccc(NC(=O)c4ccccn4)c3)oc2C)cs1,.,-3%,.,.,.,.,.
CC(C)(C)n1ncc2c(=O)n(Cc3ccc(F)c(C(F)(F)F)c3)cnc21,.,2%,4,.,1,.,.
O=C1NC(Cc2c[nH]c3ccccc23)C(=O)N1Cc1cccc2ccccc12 (configuration not stated),56*,-4%,-2,0,2,-4,1%
COc1ccc(Cc2nc3ccc(C(=O)N(C)Cc4cc(C)[nH]n4)cc3o2)cc1OC,2,3%,-2,0,-1,.,.
CC(=O)N1CCc2c(sc(NC(=O)CSc3ccc(F)cc3)c2-c2nc3ccccc3s2)C1,-3,1%,-6,0,0,.,.
COc1ccc(OC)c(-c2ccnc(-n3ncc(C(=O)N(C)CCO)c3C3CC3)n2)c1,.,2%,.,.,.,.,.
O=S(=O)(NC1CCCCC1N1CCN(c2ccccc2F)CC1)c1ccc(Cl)cc1 (configuration not stated),-9,-6%,17,33*,0,-10,?
Cc1ccc2[nH]c(=O)c3cc(C(=O)NCCc4ccc(Cl)cc4)sc3c2c1,57*,-3%,8,2,1,3,1%
CN(c1ccc(C(=O)N2CCN(c3ccc(F)cc3)CC2)cc1)S(C)(=O)=O,56*,6%,8,1,0,-6,-1%
CCOc1ccc(S(=O)(=O)Nc2cccc(C(=O)NCC3CCCO3)c2)cc1 (configuration not stated),47*,-1%,-6,0,0,-9,1%
O=S(=O)(Nc1ncnc2c1oc1ccccc12)c1ccc(Cl)s1,51*,3%,-10,0,2,-8,5%
CCOc1ccccc1NC(=O)C1CC(=O)n2ncnc2N1 (configuration not stated),48*,-3%,6,0,3,0,0%
COc1ccc(-n2c(O)c(/C=N/NS(=O)(=O)c3ccc(C)cc3)c3ccccc3c2=O)cc1OC,2,-4%,-13,23,24,.,.
Cc1ccc(Cl)cc1N1CCN(S(=O)(=O)N2CCCCC2)CC1,43*,-1%,-5,0,1,0,1%
SMILES,TRHR enhancer-1,GRP78 ERSR act,TRPML1 blocker,TRHR agonist-1,TRPML1 ag,TRHR enhancer-2,TRHR agonist-2
COc1ccc(-c2ccc(C(=O)N(C)Cc3csc(C)n3)c(N3CCC(N4CCc5ccccc5C4)CC3)n2)cc1,.,-4%,.,.,.,.,.
Clc1ccc(-n2cccc2CN2CCc3nnc(Cc4ccccc4)n3CC2)nc1,.,-7%,.,.,.,.,.
COc1cc(CN2CCC3(CC2)c2ccccc2[C@@H](NC(=O)c2ccccc2OC)[C@@H]3O)ccc1F,.,-2%,.,.,.,.,.
CNC(=O)c1cc2cc(OC)ccc2oc1=O,0,-2%,-8,1,0,.,.
N#Cc1nc(Nc2cccc(-c3ccccc3)c2)nc(NC2CCCC2)n1,1,.,.,1,.,.,.
CCOc1ccc(N=C2NC(=O)C(CC(=O)Nc3ccccc3)S2)cc1 (configuration not stated),0,-5%,-20,0,1,.,.
Cc1ccc(C(=O)NCc2ccncc2)cc1S(=O)(=O)N1CCOCC1,44*,-6%,-14,0,0,-8,1%
NS(=O)(=O)c1ccc(NC(=O)CN2CCc3ccccc32)cc1,56*,-1%,13,0,1,-1,-1%
CC(NC(=O)c1cc(F)ccc1F)c1nnc2n1CCN(Cc1ccc(-c3ccccc3)cc1)CC2 (configuration not stated),.,-5%,.,.,.,.,.
Cc1ccccc1-c1cccc(CN2CCc3nnc(C(C)NC(=O)c4cccnc4)n3CC2)c1 (configuration not stated),.,-4%,.,.,.,.,.
OCCc1ccc(O)c(-n2nc3ccccc3n2)c1,44*,-2%,-23,0,0,0,6%
Cc1cc(Oc2c(C(F)(F)F)oc3c(CN4CCC(C)CC4)c(O)ccc3c2=O)cc(C)c1Cl,10,-2%,-9,0,-1,.,.
Cc1c(C(=O)N(C)Cc2cccc3ncccc23)cnn1-c1nccc(-c2ccccc2F)n1,.,-1%,.,.,.,.,.
Cc1noc(/C=C/c2cccnc2)c1[N+](=O)[O-],-4,-14%,-11,1,3,.,.
COc1cc(C)c(CN2C[C@H](Sc3ccccn3)C[C@H]2C(=O)N(C)C)cc1C,.,-2%,.,.,.,.,.
Cc1c(O)c(=O)c2ccccc2n1C,-4,-5%,2,0,0,.,.
Cc1ccc(C(C)C)c2oc(=O)cc(-c3ccc(-c4ccc(C(F)(F)F)cc4)cc3)c12,.,1%,1,.,3,.,.
O=C(CCCn1c(=S)[nH]c2cc3c(cc2c1=O)OCO3)NCc1ccccc1Cl,46*,-2%,4,-2,-1,-4,0%
Cc1nn(C)cc1S(=O)(=O)Nc1ncccn1,41*,-1%,46,2,1,0,6%
CCN1/C(=C/C=C/c2sc3ccccc3[n+]2CC)Sc2ccccc21,4,-6%,-4,-1,0,.,.
COc1cc(C(=O)N/N=C/c2ccc(OC(=O)c3ccccc3Cl)cc2)ccc1O,53*,-1%,-12,0,2,6,6%
COc1cc(C)c(CN2CCC3(CCC(CNC(=O)c4ccnn4C)O3)CC2)cc1C (configuration not stated),.,-4%,.,.,.,.,.

# Screening results (PubChem BioAssay)
